The record followed here is PubChem BioAssay AID778 (Sanford-Burnham Center for Chemical Genomics, 2007).

The whole screen tested about 96,000 compounds, of which about 20,000 (21%) were called active. Not all results are given here. A number with no mark means an inactive call.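 How the source made its calls: active means CYP2C19 inhibition above a set limit at 5 µM in the primary screen (cut at about 50% in these data); inactive means the rest.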

The test deals with Cytochrome P450 2C19 (Homo sapiens) (UniProt P33261). Put plainly: blockers of cytochrome P450 2C19 activity – biochemical, luminescence, ADME assay, primary screen (AID 778).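 Further: plate controls were negative control wells for no effect and 2.5 mM tranylcypromine positive control for full effect.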 The following applies: CYP2C19 Supersomes, luciferin-H EGE luminescence, 30 min; at 5 µM; hits give high values.
Cytochrome P450 2C19 (Homo sapiens), sequence (P33261 whole entry, looked up): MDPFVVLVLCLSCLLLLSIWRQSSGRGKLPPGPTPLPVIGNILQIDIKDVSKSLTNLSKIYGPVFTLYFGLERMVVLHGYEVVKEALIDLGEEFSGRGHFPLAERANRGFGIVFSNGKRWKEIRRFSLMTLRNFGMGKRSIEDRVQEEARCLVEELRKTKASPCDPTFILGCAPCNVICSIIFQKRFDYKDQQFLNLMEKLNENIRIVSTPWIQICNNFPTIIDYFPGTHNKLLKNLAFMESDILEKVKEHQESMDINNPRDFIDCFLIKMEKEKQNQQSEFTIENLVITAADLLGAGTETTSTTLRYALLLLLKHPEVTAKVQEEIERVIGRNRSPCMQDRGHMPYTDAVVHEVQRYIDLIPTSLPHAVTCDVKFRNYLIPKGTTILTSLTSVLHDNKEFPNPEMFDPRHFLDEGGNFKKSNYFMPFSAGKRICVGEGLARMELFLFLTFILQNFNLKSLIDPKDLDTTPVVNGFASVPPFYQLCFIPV
Regarding `CCn1c(SCC(=O)Nc2nc3ccc(OC)cc3s2)nnc1-c1ccoc1C`, the inhibition was 51% (active).
On to `CC1CCc2c(sc3nc4n(c(=O)c23)CCS4)C1` (stereo not drawn), for which the inhibition was -6.7%.
In the case of `CN1CCN(C(=O)C2C3C=CC(C3)C2C(=O)O)CC1` (stereo not drawn), the inhibition is 33.8%.
`CCOc1ccc(S(=O)(=O)N2CCCCCC2)c2ccccc12`: the inhibition was 32.3%.
For `O=C(CCC(=O)OCC(F)(F)C(F)F)NCc1ccccc1` the value was 71.6% (active); for `O=C(Nc1ccccc1)O/N=C1\CCCCC1c1ccc([N+](=O)[O-])cc1[N+](=O)[O-]` (stereo not drawn), 36.8%.
With `Cc1ccc2nc3n(c(=O)c2c1)CCC3` the figure was -4.2%; with `Cc1ccc(NC2(C#N)C(=O)Nc3ccccc32)cc1` (stereo not drawn), 60.3% (active).
For the compound `OC(COc1cccc(OCC(O)CN2CCCC2)c1)CN1CCCC1` (stereo not drawn), the inhibition is 0.1%.
With `CCOC(=O)c1nnn(CC(=O)Nc2cccc(F)c2)c1C(=O)OCC` the figure was 95.7% (active); with `CCOC(=O)CSc1nnc(CNC(=O)c2cccs2)n1-c1ccccc1`, -5.7%; with `O=P(c1cccs1)(c1cccs1)c1cccs1`, 7.9%.
With `COc1ccc(C(=O)Nc2nc(-c3ccc(OC)cc3)c(-c3ccc([N+](=O)[O-])cc3)s2)cc1` the figure was 6.9%.
With `CC(=O)c1cnc(SCCN2C(=O)c3ccccc3C2=O)nc1C` the figure was 57.8% (active); with `CC(C)=C1SC(N2CCN(c3cccc(C)c3)CC2)=NC1=O`, 6.5%.
Regarding `Cc1cc(C)nc(SC(C)C(=O)N/N=C/c2cccs2)n1` (stereo not drawn), the inhibition was 20.8%.
For `CCCn1c(SCC(=O)N2CCc3ccccc32)nnc1-c1ccncc1` the value was 83.8% (active); for `Cc1ccc(-n2c(=O)cc(N3CCN(Cc4ccccc4)CC3)[nH]c2=O)cc1`, 1.5%; for `CCSc1nc(-c2ccc(OC)cc2)cc(-c2ccc(OC)cc2)c1C#N`, 32.3%.
For `CCn1cc(C(=O)NCc2ccc3c(c2)OCO3)c2cc(OC)c(OC)cc2c1=O` the value was 15.2%; for `Cc1[nH]c2ccc(S(N)(=O)=O)cc2c1C`, 13%.
For `O=C(NCc1ccc2c(c1)OCO2)c1ccc2c(c1)C(=O)N(CC1CCCO1)C2=O` (stereo not drawn) the value was -1.9%; for `CCOC(=O)C1=C(CC)Nc2ccccc2N=C1NC(=O)c1cccc(S(=O)(=O)N2CCCC2)c1`, 54.2% (active).
Turning to `O=C(NCc1cn2ccsc2n1)Nc1ccc(Cl)cc1`, the inhibition is 29.8%.
With `CCOC(=O)N1CCN(CC(=O)Nc2cc(C)nn2-c2nc3ccccc3s2)CC1` the figure was 39.8%.
Take `COc1cccc(C(=O)NNC(=O)c2ccccc2Br)c1`: the inhibition is 8.8%.
For `CC12CCC(C(=O)N(CCC#N)CCC#N)(CC1=O)C2(C)C` (stereo not drawn) the value was -14%.
With `Cc1cc(-n2nc(C)cc2C)n2nc(C)c(-c3ccccc3)c2n1`, the inhibition is 21.4%.

Usually inhibition stands for the relative decrease from the control value, in per cent.
